# Reference: PubChem BioAssay (NCI)
# About 79,000 compounds went through this panel and 15% of them were active in at least one assay; those are over-represented in the sample as a whole. A number with no mark means an inactive call. Calls of active or inactive are those of the source. No stated cut-off is given here; in the data, active means growth inhibition above about 70%; inactive means the rest.
# Assays:
# [1] = NCI Yeast Anticancer Drug Screen. Data for the rad52 strain (AID 147);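 further: 0% = growth of vehicle-treated control cultures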; settings: S. cerevisiae rad52 mutant growth inhibition, hits give high values
# Method in brief: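 Here a repair-compromised yeast strain receives each compound; its growth is then quantified and normalised to vehicle-only controls.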
# [2] = NCI Yeast Anticancer Drug Screen. Data for the wt1 strain (AID 149);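 further: 0% = growth of vehicle-treated wt1 cultures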; settings: S. cerevisiae wt1 strain (SPY 50644) growth inhibition, hits give high values
# Method in brief: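 Using yeast strain wt1, compound-induced growth inhibition was determined against vehicle-treated cultures.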
# [3] = NCI Yeast Anticancer Drug Screen. Data for the rad50EPP+ strain (AID 151);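 further: 0% = growth of vehicle-treated control cultures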; settings: S. cerevisiae rad50 mutant strain, hits give high values
# Method in brief: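 Read-out is yeast growth inhibition relative to vehicle; cells used were the rad50EPP+ strain.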
# [4] = NCI Yeast Anticancer Drug Screen. Data for the mgt1 strain (AID 153); settings: S. cerevisiae mgt1 mutant growth inhibition, hits give high values
# Method in brief: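 Measured: inhibition of mgt1 yeast growth by compound, normalized to vehicle-treated cultures.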
# [5] = NCI Yeast Anticancer Drug Screen. Data for the rad50 strain (AID 155);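 further: 0% = growth of vehicle-only cultures of the same strain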; settings: S. cerevisiae rad50 strain growth inhibition, hits give high values
# Method in brief: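 Relative growth inhibition (compound vs vehicle) was measured in yeast with a defined repair-gene alteration.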
# [6] = NCI Yeast Anticancer Drug Screen. Data for the mec2-1 strain (AID 157); settings: S. cerevisiae mec2-1 strain, hits give high values
# Method in brief: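 Using mec2-1 yeast: add compound, measure growth, express inhibition versus vehicle-treated cultures.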
# [7] = NCI Yeast Anticancer Drug Screen. Data for the rad14 strain (AID 159);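 further: 0% = growth of vehicle-treated control cultures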; settings: S. cerevisiae rad14 strain growth inhibition, hits give high values
# Method in brief: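 Screen for anticancer potential: a yeast strain altered in DNA damage repair is grown with compound, and reduced growth is quantified against vehicle controls.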
# [8] = NCI Yeast Anticancer Drug Screen. Data for the sgs1 mgt1 strain (AID 161);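 further: 0% = growth of cultures given vehicle only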; settings: S. cerevisiae sgs1 mgt1 strain, hits give high values
# Method in brief: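 Growth of a repair-deficient yeast mutant was monitored after compound treatment and expressed as inhibition relative to vehicle-treated cultures.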
# [9] = NCI Yeast Anticancer Drug Screen. Data for the CLN2oe strain (AID 163);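 further: 0% = growth of vehicle-only control cultures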; settings: S. cerevisiae CLN2oe strain, hits give high values
# Method in brief: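 Whole-cell yeast growth assay. A strain engineered for altered cell-cycle control received compound, and inhibition relative to vehicle-treated cultures was recorded.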
# [10] = NCI Yeast Anticancer Drug Screen. Data for the cln2 rad14 strain (AID 165);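 further: 0% = growth equal to vehicle treated cultures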; settings: S. cerevisiae cln2 rad14 strain, hits give high values
# Method in brief: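 Yeast strain cln2 rad14, bearing defects in cell cycle control and DNA repair, serves as the test system; values reflect growth inhibition compared with vehicle.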
# [11] = NCI Yeast Anticancer Drug Screen. Data for the bub3 strain (AID 167); settings: S. cerevisiae bub3 mutant strain, hits give high values
# Method in brief: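 Screening used yeast with an engineered genetic alteration affecting cell cycle control. Compound-exposed cultures were compared with vehicle cultures, and reduced growth was taken as inhibition.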
# [12] = NCI Yeast Anticancer Drug Screen. Data for the wt2 strain (AID 169);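 further: 0% = growth of vehicle-treated yeast cultures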; settings: S. cerevisiae wt2 strain growth inhibition, hits give high values
# Method in brief: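 Treated yeast vs. vehicle-treated yeast: growth inhibition determined.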
# [13] = NCI Yeast Anticancer Drug Screen. Data for the mlh1 strain (AID 171);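 further: 0% = growth of vehicle-treated control cultures of the same strain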; settings: S. cerevisiae mlh1 strain growth inhibition, hits give high values
# Method in brief: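 A yeast strain with a defined genetic lesion serves as the test organism. Cultures receive compound or vehicle, and growth is measured.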
# [14] = NCI Yeast Anticancer Drug Screen. Data for the sgs1 strain (AID 173);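 further: 0% = growth of vehicle-only control cultures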; settings: S. cerevisiae sgs1 mutant, hits give high values
# Method in brief: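 A genetically defined yeast mutant is incubated with the test compound, and its growth is compared to that of the same strain given vehicle.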
# [15] = NCI Yeast Anticancer Drug Screen. Data for the mlh1 rad18 strain (AID 175); settings: S. cerevisiae mlh1 rad18 strain growth inhibition, hits give high values
# Method in brief: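 Steps: expose repair-defective yeast to compound; measure growth; express inhibition against vehicle-treated controls.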
# [16] = NCI Yeast Anticancer Drug Screen. Data for the rad18 strain (AID 177); settings: S. cerevisiae rad18 mutant growth inhibition, hits give high values
# Method in brief: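 Measured value is growth inhibition of a yeast strain bearing a DNA repair alteration, referenced to vehicle-treated cells.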
# [17] = at 5.0 µM (retest, dose inferred, filed as 0.5)
# [18] = at 50.0 µM (retest, dose inferred, filed as 5.0)
structure (smiles),measurement,setting,value
Cc1ccc(S(=O)(=O)N/N=C/C(Br)=C(/Br)C(=O)O)cc1,growth inhibition,[1]; at 1.2 µM,31%
same,growth inhibition,[1]; at 3.7 µM,59%
same,growth inhibition,[1]; at 11.0 µM,86% (active)
same,growth inhibition,[1]; at 33.0 µM,95% (active)
same,growth inhibition,[1]; at 100.0 µM,89% (active)
same,growth inhibition,[2]; at 1.2 µM,29%
same,growth inhibition,[2]; at 3.7 µM,28%
same,growth inhibition,[2]; at 11.0 µM,43%
same,growth inhibition,[2]; at 33.0 µM,91% (active)
same,growth inhibition,[2]; at 100.0 µM,41%
same,growth inhibition,[3]; at 1.2 µM,28%
same,growth inhibition,[3]; at 3.7 µM,46%
same,growth inhibition,[3]; at 11.0 µM,80% (active)
same,growth inhibition,[3]; at 33.0 µM,96% (active)
same,growth inhibition,[3]; at 100.0 µM,82% (active)
same,growth inhibition,[4]; at 1.2 µM,35%
same,growth inhibition,[4]; at 3.7 µM,48%
same,growth inhibition,[4]; at 11.0 µM,79% (active)
same,growth inhibition,[4]; at 33.0 µM,98% (active)
same,growth inhibition,[4]; at 100.0 µM,89% (active)
same,growth inhibition,[5]; at 1.2 µM,41%
same,growth inhibition,[5]; at 3.7 µM,61%
same,growth inhibition,[5]; [17],38%
same,growth inhibition,[5]; at 11.0 µM,86% (active)
same,growth inhibition,[5]; at 33.0 µM,97% (active)
same,growth inhibition,[5]; [18],79% (active)
same,growth inhibition,[5]; at 50.0 µM,57.8%
same,growth inhibition,[5]; at 100.0 µM,95% (active)
same,growth inhibition,[6]; at 1.2 µM,20%
same,growth inhibition,[6]; at 3.7 µM,35%
same,growth inhibition,[6]; [17],-11%
same,growth inhibition,[6]; at 11.0 µM,57%
same,growth inhibition,[6]; at 33.0 µM,96% (active)
same,growth inhibition,[6]; [18],10%
same,growth inhibition,[6]; at 50.0 µM,43.8%
same,growth inhibition,[6]; at 100.0 µM,70% (active)
same,growth inhibition,[7]; at 1.2 µM,14%
same,growth inhibition,[7]; at 3.7 µM,28%
same,growth inhibition,[7]; at 11.0 µM,50%
same,growth inhibition,[7]; at 33.0 µM,97% (active)
same,growth inhibition,[7]; at 100.0 µM,95% (active)
same,growth inhibition,[8]; [17],1%
same,growth inhibition,[8]; [18],43%
same,growth inhibition,[8]; at 50.0 µM,62.8%
same,growth inhibition,[9]; at 1.2 µM,3%
same,growth inhibition,[9]; at 3.7 µM,8%
same,growth inhibition,[9]; at 11.0 µM,21%
same,growth inhibition,[9]; at 33.0 µM,54%
same,growth inhibition,[9]; at 100.0 µM,43%
same,growth inhibition,[10]; [17],24%
same,growth inhibition,[10]; [18],42%
same,growth inhibition,[10]; at 50.0 µM,25.2%
same,growth inhibition,[11]; at 1.2 µM,-5%
same,growth inhibition,[11]; at 3.7 µM,1%
same,growth inhibition,[11]; [17],-27%
same,growth inhibition,[11]; at 11.0 µM,49%
same,growth inhibition,[11]; at 33.0 µM,93% (active)
same,growth inhibition,[11]; [18],37%
same,growth inhibition,[11]; at 50.0 µM,64.2%
same,growth inhibition,[11]; at 100.0 µM,82% (active)
same,growth inhibition,[12]; at 1.2 µM,-3%
same,growth inhibition,[12]; at 3.7 µM,10%
same,growth inhibition,[12]; at 11.0 µM,48%
same,growth inhibition,[12]; at 33.0 µM,99% (active)
same,growth inhibition,[12]; at 100.0 µM,98% (active)
same,growth inhibition,[13]; at 1.2 µM,35%
same,growth inhibition,[13]; at 3.7 µM,48%
same,growth inhibition,[13]; at 11.0 µM,79% (active)
same,growth inhibition,[13]; at 33.0 µM,98% (active)
same,growth inhibition,[13]; at 100.0 µM,89% (active)
same,growth inhibition,[14]; at 1.2 µM,28%
same,growth inhibition,[14]; at 3.7 µM,38%
same,growth inhibition,[14]; at 11.0 µM,56%
same,growth inhibition,[14]; at 33.0 µM,95% (active)
same,growth inhibition,[14]; at 100.0 µM,77% (active)
same,growth inhibition,[15]; [17],25%
same,growth inhibition,[15]; [18],69%
same,growth inhibition,[15]; at 50.0 µM,91.9% (active)
same,growth inhibition,[16]; at 1.2 µM,24%
same,growth inhibition,[16]; at 3.7 µM,36%
same,growth inhibition,[16]; at 11.0 µM,64%
same,growth inhibition,[16]; at 33.0 µM,95% (active)
same,growth inhibition,[16]; at 100.0 µM,86% (active)
COc1ccc2nc3cccc([N+](=O)[O-])c3c(NCCCCCC(=O)O)c2c1,growth inhibition,[1]; at 1.2 µM,87% (active)
same,growth inhibition,[1]; at 3.7 µM,96% (active)
same,growth inhibition,[1]; at 11.0 µM,97% (active)
same,growth inhibition,[1]; at 33.0 µM,98% (active)
same,growth inhibition,[1]; at 100.0 µM,98% (active)
same,growth inhibition,[2]; at 1.2 µM,2%
same,growth inhibition,[2]; at 3.7 µM,29%
same,growth inhibition,[2]; at 11.0 µM,93% (active)
same,growth inhibition,[2]; at 33.0 µM,98% (active)
same,growth inhibition,[2]; at 100.0 µM,98% (active)
same,growth inhibition,[3]; at 1.2 µM,38%
same,growth inhibition,[3]; at 3.7 µM,81% (active)
same,growth inhibition,[3]; at 11.0 µM,95% (active)
same,growth inhibition,[3]; at 33.0 µM,97% (active)
same,growth inhibition,[3]; at 100.0 µM,98% (active)
same,growth inhibition,[4]; at 1.2 µM,0%
same,growth inhibition,[4]; at 3.7 µM,26%
same,growth inhibition,[4]; at 11.0 µM,91% (active)
same,growth inhibition,[4]; at 33.0 µM,97% (active)
same,growth inhibition,[4]; at 100.0 µM,99% (active)
same,growth inhibition,[5]; at 1.2 µM,84% (active)
same,growth inhibition,[5]; at 3.7 µM,94% (active)
same,growth inhibition,[5]; [17],97% (active)
same,growth inhibition,[5]; at 11.0 µM,96% (active)
same,growth inhibition,[5]; at 33.0 µM,97% (active)
same,growth inhibition,[5]; [18],98% (active)
same,growth inhibition,[5]; at 50.0 µM,87% (active)
same,growth inhibition,[5]; at 100.0 µM,97% (active)
same,growth inhibition,[6]; at 1.2 µM,63%
same,growth inhibition,[6]; at 3.7 µM,96% (active)
same,growth inhibition,[6]; [17],96% (active)
same,growth inhibition,[6]; at 11.0 µM,97% (active)
same,growth inhibition,[6]; at 33.0 µM,98% (active)
same,growth inhibition,[6]; [18],99% (active)
same,growth inhibition,[6]; at 50.0 µM,91% (active)
same,growth inhibition,[6]; at 100.0 µM,99% (active)
same,growth inhibition,[7]; at 1.2 µM,96% (active)
same,growth inhibition,[7]; at 3.7 µM,99% (active)
same,growth inhibition,[7]; at 11.0 µM,99% (active)
same,growth inhibition,[7]; at 33.0 µM,99% (active)
same,growth inhibition,[7]; at 100.0 µM,99% (active)
same,growth inhibition,[8]; [17],95% (active)
same,growth inhibition,[8]; [18],99% (active)
same,growth inhibition,[8]; at 50.0 µM,82.7% (active)
same,growth inhibition,[9]; at 1.2 µM,2%
same,growth inhibition,[9]; at 3.7 µM,50%
same,growth inhibition,[9]; at 11.0 µM,91% (active)
same,growth inhibition,[9]; at 33.0 µM,97% (active)
same,growth inhibition,[9]; at 100.0 µM,98% (active)
same,growth inhibition,[10]; [17],99% (active)
same,growth inhibition,[10]; [18],99% (active)
same,growth inhibition,[10]; at 50.0 µM,88.8% (active)
same,growth inhibition,[11]; at 1.2 µM,-11%
same,growth inhibition,[11]; at 3.7 µM,34%
same,growth inhibition,[11]; [17],2%
same,growth inhibition,[11]; at 11.0 µM,96% (active)
same,growth inhibition,[11]; at 33.0 µM,97% (active)
same,growth inhibition,[11]; [18],99% (active)
same,growth inhibition,[11]; at 50.0 µM,87.2% (active)
same,growth inhibition,[11]; at 100.0 µM,99% (active)
same,growth inhibition,[12]; at 1.2 µM,6%
same,growth inhibition,[12]; at 3.7 µM,42%
same,growth inhibition,[12]; at 11.0 µM,94% (active)
same,growth inhibition,[12]; at 33.0 µM,97% (active)
same,growth inhibition,[12]; at 100.0 µM,99% (active)
same,growth inhibition,[13]; at 1.2 µM,23%
same,growth inhibition,[13]; at 3.7 µM,63%
same,growth inhibition,[13]; at 11.0 µM,94% (active)
same,growth inhibition,[13]; at 33.0 µM,97% (active)
same,growth inhibition,[13]; at 100.0 µM,98% (active)
same,growth inhibition,[14]; at 1.2 µM,90% (active)
same,growth inhibition,[14]; at 3.7 µM,93% (active)
same,growth inhibition,[14]; at 11.0 µM,98% (active)
same,growth inhibition,[14]; at 33.0 µM,98% (active)
same,growth inhibition,[14]; at 100.0 µM,98% (active)
same,growth inhibition,[15]; [17],97% (active)
same,growth inhibition,[15]; [18],98% (active)
same,growth inhibition,[15]; at 50.0 µM,82.6% (active)
same,growth inhibition,[16]; at 1.2 µM,96% (active)
same,growth inhibition,[16]; at 3.7 µM,96% (active)
same,growth inhibition,[16]; at 11.0 µM,96% (active)
same,growth inhibition,[16]; at 33.0 µM,97% (active)
same,growth inhibition,[16]; at 100.0 µM,98% (active)
